Measurements published in PubChem BioAssay AID1014 (NMMLSC, 2008).
Active and inactive are the calls of the source. Cut-off read from the data, not from the text of the source: active = inhibition of mean fluorescence above about 33%; inactive = the rest.

Experiment: blockers of bacterial quorum-sensing reporter fluorescence – flow cytometry, SAR analogs, SAR follow-up (AID 1014);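 note: Staphylococcus aureus RN6390 with RNAIII-GFP reporter stimulated by AIP; bacteria incubated with compound for 3 hours at 37 °C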
Conditions: at 20 µM, stronger effect = higher value; inhibition of percent positive cells: measured here: percent reporter-positive cells

Row | Compound | inhibition of mean fluorescence | inhibition of percent positive cells [%]
1 | O=C(NCCN1CCN(c2ccccc2)CC1)c1ccccc1F | -12.3% (inactive) | -1.5
2 | COc1ccc(C2C(C(=O)Nc3ccc4c(c3)OCO4)c3ccccc3C(=O)N2C2CCCCC2)cc1 (stereo not given) | 8% (inactive) | 0.6
3 | O=C(NCC(c1cccnc1)N1CCN(c2ccc(F)cc2)CC1)C1CC1 (stereo not given) | -43% (inactive) | 0.1
4 | O=C(Nc1ccc2c(c1)OCCO2)C(c1ccc(F)cc1)N1CCCCC1 (stereo not given) | 12.6% (inactive) | -0.6
5 | COc1ccc(S(=O)(=O)c2nnn3c2nc(Nc2ccc(C)cc2)c2ccccc23)cc1 | 8.2% (inactive) | -0.3
6 | CC1CCCN(C(C(=O)Nc2ccc3c(c2)OCCO3)c2ccccc2)C1 (stereo not given) | 91.5% (active) | 63.1
7 | CC1CCN(C(=O)c2oc3ccccc3c2NC(=O)c2ccc3c(c2)OCO3)CC1 | 25.2% (inactive) | -0.2
8 | Cc1cc(C)nc(Nc2ccc(Br)cc2C(=O)O)n1 | 17.1% (inactive) | 0.6
9 | Cc1ccc(Nc2nc3c(S(=O)(=O)c4ccc(C(C)(C)C)cc4)nnn3c3ccccc23)cc1 | -38.2% (inactive) | -1
10 | CC1CCCN(C(C(=O)NC2CCCC2)c2cc3c(cc2[N+](=O)[O-])OCO3)C1 (stereo not given) | 14.5% (inactive) | -1.7
11 | CC(C)c1ccc(NC(=O)C(c2cc3c(cc2[N+](=O)[O-])OCO3)N2CCOCC2)cc1 (stereo not given) | 8.1% (inactive) | 0.7
12 | CCc1ccc(S(=O)(=O)c2nnn3c2nc(Nc2ccc(Oc4ccccc4)cc2)c2cc(Cl)ccc23)cc1 | -16.6% (inactive) | -0.1
13 | CCCCc1oc2ccccc2c1C(=O)c1ccc(O)cc1 | 84.9% (active) | 43.2
14 | COc1cccc(C(=O)NCC(c2cccnc2)N2CCN(c3ccccc3F)CC2)c1 (stereo not given) | 7% (inactive) | -1.4
15 | Cc1ccc(Nc2c(C(=O)O)cc([N+](=O)[O-])cc2[N+](=O)[O-])cc1Cl | -19.5% (inactive) | -0.4
16 | Cc1ccc(S(=O)(=O)c2nnn3c2nc(Nc2cc(C)cc(C)c2)c2ccccc23)cc1 | -4% (inactive) | -1.1
17 | O=C(NCC(c1cccnc1)N1CCN(c2ccccc2F)CC1)c1cccc(Cl)c1 (stereo not given) | 67.2% (active) | 3.5
18 | O=C(Nc1ccc2c(c1)OCO2)C(c1ccccc1)N1CCCCC1 (stereo not given) | 40.3% (active) | -0.7

Row | Compound | inhibition of mean fluorescence | inhibition of percent positive cells [%]
19 | N#Cc1c(NC(=O)COC(=O)c2c3c(nc4ccccc24)CCCC3)sc2c1CCCC2 | -13.5% (inactive) | -0.1
20 | CCc1ccc(Nc2nc3c(S(=O)(=O)c4ccc(C)cc4)nnn3c3ccccc23)cc1 | 19.1% (inactive) | -1.1
21 | Cc1ccc(C(C)C)c(OCC(=O)Nc2sc3c(c2C#N)CCCCC3)c1 | -18.6% (inactive) | -0.9
22 | CC1CCN(C(=O)Cn2cc(SCC(=O)Nc3ccc4c(c3)OCO4)c3ccccc32)CC1 | -4.6% (inactive) | -0.2
23 | CC(NC(=O)c1cccc(F)c1)C(c1cccs1)N1CCN(c2ccccc2F)CC1 (stereo not given) | 16.4% (inactive) | 0.2
24 | CCc1ccc(Nc2nc3c(S(=O)(=O)c4ccc(Br)cc4)nnn3c3ccccc23)cc1 | -16.7% (inactive) | 0
25 | CCOC(=O)C1=C(c2ccccc2)NC(SCC(=O)Nc2sc3c(c2C(=O)OCC)CCCC3)=C(C#N)C1c1ccco1 (stereo not given) | -27.4% (inactive) | 0.1
26 | CC(C)c1ccc(NC(=O)C(c2cc3c(cc2[N+](=O)[O-])OCO3)N2CCCCC2)cc1 (stereo not given) | 29% (inactive) | -0.2
27 | Cc1ccc(Nc2nc3c(S(=O)(=O)c4ccccc4)nnn3c3ccccc23)cc1 | -19% (inactive) | 0.4
28 | O=C(Nc1ccc2c(c1)OCO2)C(c1ccccc1)N1CCC2(CC1)OCCO2 (stereo not given) | -2.7% (inactive) | -0.2
29 | CC(=O)c1cc2c(O)c(O)ccc2o1 | 17.9% (inactive) | -0.1
30 | COc1c(F)c(F)c(C(=O)O)c(Nc2cccc(C)c2)c1F | -11.5% (inactive) | -1.3
31 | Cc1ccc(NC(=O)CN2CCN(Cc3ccc4c(c3)OCO4)CC2)cc1 | -30.1% (inactive) | -0.8
32 | O=C(NCC(c1cccnc1)N1CCN(c2ccccc2F)CC1)c1ccco1 (stereo not given) | -27.7% (inactive) | -1.9
33 | CC1CCN(CC2CCN(C(=O)Nc3ccc4c(c3)OCCO4)CC2)CC1 | -3.7% (inactive) | 0
34 | COc1ccc(N2CCN(C(CNC(=O)c3ccc(F)cc3)c3cccnc3)CC2)cc1 (stereo not given) | -63.3% (inactive) | -1.5
35 | O=C(NCC(c1cccnc1)N1CCN(c2ccc(F)cc2)CC1)c1cccc(Cl)c1 (stereo not given) | -11.7% (inactive) | -0.1
